Screening results from PubChem BioAssay.
Only some compounds are listed: those with a hit (about 3.5% of all), similar ones and a draw of the others.
FBW7 activator = activators of human E3 ligase FBW7. AlphaScreen FBW7–phospho-cyclin E peptide binding, activator screen. actives 0.13% (n = 650,000). normalized activity (activation), % at 26.1 µM. AID 1259310. Q969H0; in the data active = normalized activity above about 1.9%;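 note: purified mutant Fbw7 with reduced substrate affinity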
GPR151 ag = activators of human GPR151; PathHunter beta-arrestin GPR151 cells, luminescence; Q8TDV0; AID 1508602; actives 1% (n = 650,000); activation, % at 11.2 µM; in the data active = activation above about 4.9%;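 note: 0% = median of compound wells and 100% = cells with positive control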
Target sequence (Q8TDV0 whole entry, looked up): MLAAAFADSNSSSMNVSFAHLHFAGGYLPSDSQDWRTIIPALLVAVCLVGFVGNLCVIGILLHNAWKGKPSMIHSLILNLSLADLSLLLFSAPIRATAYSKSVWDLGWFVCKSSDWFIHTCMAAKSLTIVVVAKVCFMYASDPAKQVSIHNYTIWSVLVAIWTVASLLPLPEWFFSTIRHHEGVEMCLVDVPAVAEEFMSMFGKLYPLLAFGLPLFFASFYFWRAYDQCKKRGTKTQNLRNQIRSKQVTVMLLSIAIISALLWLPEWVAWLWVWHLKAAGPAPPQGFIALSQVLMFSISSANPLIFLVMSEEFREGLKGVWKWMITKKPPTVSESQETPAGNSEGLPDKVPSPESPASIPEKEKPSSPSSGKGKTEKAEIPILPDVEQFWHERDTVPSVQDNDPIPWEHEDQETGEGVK
TEAD-YAP block = TEAD-YAP interaction inhibition | AID 1259422 | inhibition, % at 9.12 µM | HEK-TIYL cells, TEAD-Gal4/YAP UAS-luciferase luminescence | actives 1.4% (n = 640,000); in the data active = inhibition above about 32%;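 note: 0% = median of test compound wells and 100% = reference inhibitor wells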
MITF inh = blocks human microphthalmia-associated transcription factor; O75030; AlphaScreen MITF homodimerization, bead proximity signal; inhibition, % at 2.6 µM; actives 0.91% (n = 650,000); AID 1259374; in the data active = inhibition above about 50%;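 note: 0% = vehicle wells with protein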
GPR151 confirm = human GPR151 activation, confirmation screen; shares compounds with GPR151 ag; GPR151 PathHunter beta-arrestin cells, luminescence, 90 min; % of EA-reagent control over plate median; activation, % at 11.2 µM; 6,700 tested, under 10 active; AID 1508609;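 active = mean percent activation across replicates above the confirmation screen cutoff of 4.91%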
GPR119 ag = counter-screen for GPR151 activators: effect on human GPR119 | actives 0.3% (n = 6,700) | shares compounds with GPR151 ag | activation, % at 11.2 µM | GPR119 PathHunter beta-arrestin cells, luminescence, 90 min; 0 = compound-well median, 100 = enzyme-acceptor control;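 active = mean percent activation in the counterscreen above 29.09%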;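 note: counterscreen on off-target GPR119 to flag nonselective hits from the GPR151 activator screen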
Starred values were filed as active, the others as inactive; x = no result shown.

SMILES	FBW7 activator	GPR151 ag	TEAD-YAP block	MITF inh	GPR151 confirm	GPR119 ag
CN1CCN(C(=O)c2ccc(-c3nc(N)c4ncn(-c5ccccc5)c4n3)cc2)CC1	0.0	-1.1	-2.5	11.9	x	x
O=C(NC1CCCCC1)c1cccc(N2CCCC2=O)c1	-0.2	0.1	14.4	2.6	x	x
O=c1oc(-c2ccccc2F)nc2sc3c(c12)CCCC3	0.0	0.0	-0.5	8.3	x	x
COc1ccc2nc(N3C(=O)Nc4ccccc4N3O)sc2c1	-0.1	-0.6	6.8	6.2	x	x
CCN1/C(=C\C=C(/C)C=O)Sc2ccccc21	-0.4	3.2	10.9	8.5	x	x
COc1ccccc1OCc1nnc(SCCN2CCOCC2)o1	-0.3	5.9*	6.7	-1.6	0.6	7.4
COc1ccc(OCCOc2ccc(C)cc2[N+](=O)[O-])cc1	0.4	0.8	-54.8	11.2	x	x
CC(C)c1ccc(NC(=O)C(c2ccc3c(c2)OCO3)N(Cc2ccccc2)c2ccccc2)cc1 (stereo not given)	-0.2	5.7*	2.7	3.4	0.0	8.7
O=C(NCCNC(=O)c1ccccc1Br)c1ccccc1Br	-0.1	-0.7	-3.8	-18.4	x	x
CCOc1ccccc1NC(=O)C(CC)Sc1nc2cc(OC)c(OC)cc2c(=O)n1Cc1ccco1 (stereo not given)	0.2	0.1	-1.0	13.2	x	x
CCC(C)NC(=O)c1ccc(N2CC3CC(C2)c2cccc(=O)n2C3)c(NC(=O)c2cccnc2)c1 (stereo not given)	0.0	1.4	-2.2	-6.8	x	x
COc1cc(NC(=S)N2CCC(C(N)=O)CC2)cc(OC)c1	-0.4	7.5*	5.4	-12.1	0.3	-9.8
Cc1ccc(SCC(=O)O/N=C(\N)c2cccc([N+](=O)[O-])c2)cc1	-0.3	5.2*	4.0	2.7	-0.1	0.6
O=S(=O)(c1ccc(F)cc1)N1CCSCC1	-0.1	5.8*	-6.0	-6.8	0.6	11.6
CCCN1C(=O)c2ccc(C(=O)NC3=NCCS3)cc2C1=O	-0.1	9.5*	-11.1	1.3	-0.7	-3.9
O=c1[nH]c(CSc2nnc(Nc3ccccc3F)s2)nc2ccccc12	0.1	7.2*	-1.3	-19.3	0.4	3.9
COc1cc(C2C(C(N)=O)=C(C)Nc3ncnn32)cc(OC)c1OC (stereo not given)	0.0	0.7	5.8	-0.7	x	x
COc1ccc(C(C)n2c(C)c3c(C)nnc(C)c3c2C)cc1 (stereo not given)	0.8	11.3*	-13.0	-9.5	0.2	-0.9
CC1CN(C(=O)CCC(=O)NC2CCCC2)c2ccccc2O1 (stereo not given)	0.0	5.1*	-6.4	5.0	-0.4	-2.1
Cc1ccc(-n2ncc3c(SCC(=O)NC(C)(C)C)ncnc32)c(C)c1	-0.2	7.2*	3.8	-5.9	0.0	-4.4
O=C(Nc1ccc(Cl)cc1)C1c2cccc[n+]2CC(=O)N1c1ccccc1O (stereo not given)	-0.1	2.7	-40.5	8.6	x	x
N#Cc1ccc(NN2C(=O)c3cc(Cl)c(Cl)cc3C2=O)c([N+](=O)[O-])c1	-0.1	7.0*	16.5	6.8	-0.5	-3.8
COc1ccc(C(=O)Nc2nnc(SCC(N)=O)s2)cc1OC	0.0	-1.6	0.8	-3.4	x	x
Cn1c(=O)c2c(ncn2CC(=O)N/N=C/c2cccc(F)c2)n(C)c1=O	-0.1	5.6*	-3.6	-2.3	-0.2	-5.8
CC1=C(C(=O)OC2CCCCCC2)C(c2cccc(Cl)c2)NC(=O)N1 (stereo not given)	0.1	-0.2	-6.3	12.4	x	x
SMILES	FBW7 activator	GPR151 ag	TEAD-YAP block	MITF inh	GPR151 confirm	GPR119 ag
Cc1cc2oc(C(=O)NCCc3ccc(S(N)(=O)=O)cc3)c(C)c2cc1C	-0.1	10.0*	10.5	8.6	1.0	-3.3
CCOc1ccc(OC(=O)c2ccc(C(=O)Oc3ccc(OCC)cc3)nc2)cc1	0.0	-1.1	-5.7	-11.7	x	x
COc1ccc(C2C(C(=O)OCCc3ccccc3)=C(C)NC3=C2C(=O)CC(c2ccccc2)C3)cc1 (stereo not given)	1.7	0.7	0.4	7.3	x	x
CCNc1nc(NCC)n2c(SCC(=O)OCC)nnc2n1	0.0	26.0*	11.2	-1.0	2.4	10.7
CCCCN1C(=O)C2C(C(=O)Nc3ccc(C)c(Cl)c3)C3C=CC2(O3)C1C(=O)NC1CCCCC1 (stereo not given)	0.0	9.6*	-4.6	-13.3	0.3	2.6
COc1ccccc1N1CCN(C(=O)Cc2csc(NC(=O)C3CC3)n2)CC1	0.2	-1.7	4.4	12.7	x	x
COc1ccccc1C(=O)Nc1ccnn1C1CCN(Cc2ccc3nsnc3c2)CC1	0.2	5.6*	6.0	4.8	1.3	7.0
CCCCC(=O)OCCCN1C(=O)c2cccc3c(N4CCCCC4)ccc(c23)C1=O	0.0	0.6	-0.4	-1.7	x	x
COC(=O)C1=C(C)NC2=C(C(=O)CC(c3ccc(Cl)cc3)C2)C1c1ccc(O)c(OC)c1 (stereo not given)	0.3	-0.4	5.2	-0.1	x	x
O=C(NCc1nc(NCCCc2ccccc2)c2ccccc2n1)c1ccoc1	0.0	-1.0	8.2	-1.4	x	x
N#Cc1ccccc1NC(=O)c1ccc(S(=O)(=O)N2CCCC2)cc1	0.2	1.1	-4.6	4.5	x	x
O=C(Nc1nccs1)c1ncoc1-c1cccs1	-0.2	8.7*	5.5	-13.7	-0.1	4.4
CCOC(=O)/C(C#N)=N\Nc1sc(C(=O)OCC)c(C)c1C(=O)OCC	-0.2	-1.2	11.7	18.0	x	x
CCOc1cc(Cl)c(C2NC(=O)NC(C)=C2C(=O)OC)cc1OC (stereo not given)	0.0	-0.5	-5.9	5.7	x	x
CC(CCc1ccccc1)NC(=O)CCCCCn1c(=S)[nH]c2cc3c(cc2c1=O)OCO3 (stereo not given)	0.2	0.7	4.4	0.4	x	x
CCOCCCNC(=O)c1ccc(Sc2ccc(C)cc2)c(N)c1	0.2	0.2	-5.0	12.2	x	x
O=C(CC(=O)N/N=C/c1cccc([N+](=O)[O-])c1)N/N=C/c1cccc([N+](=O)[O-])c1	-0.4	-0.1	17.2	7.5	x	x
COc1ccc(Cl)cc1NC(=O)N1CCc2ccccc2C1	-0.2	0.1	4.2	-9.8	x	x
CC(C)c1nc2ccc(-c3cnn(-c4cccc(CN5CCOCC5)c4)c3)cc2c(=O)[nH]1	-0.3	0.9	14.1	-7.6	x	x
CC1CN(C(=O)CCC(=O)N2CCN(c3ccccn3)CC2)c2ccccc2O1 (stereo not given)	-0.2	6.1*	-1.8	-6.8	0.2	-0.5
COc1ccc2c3c(cccc13)C(=O)N(O)C2=O	0.6	1.2	11.8	-17.1	x	x
CC1=C(C(=O)Nc2ccc(F)cc2)C(c2ccccc2Br)NC(=O)N1 (stereo not given)	-0.2	5.1*	0.7	1.3	0.4	-3.2
Cc1nc(NCCO)c2c3c(sc2n1)CCC3	-0.3	0.2	10.2	3.7	x	x
O=C(CSc1ccc(F)cc1)Nc1cc(Cl)ccc1O	-0.1	6.4*	9.8	12.8	0.4	-0.4
CC(=O)c1ccc(NC(=O)C(Cc2ccccc2)n2cccc2)cc1 (stereo not given)	0.0	5.2*	5.0	6.7	-0.5	6.2
CC(NC(=O)c1cccc(Br)c1)C1CCCO1 (stereo not given)	-0.1	-0.4	-6.6	-23.6	x	x
